Compounds with a hit are over-represented: about 4.6% of the library has one in this group of screens.
sEH inh: blocks human soluble epoxide hydrolase activity; P34913; recombinant human sEH enzymatic activity assay; inhibition, % at 2 µM; 91,000 compounds, 0.34% hits; AID 707; in the data active means inhibition above about 80%
Target sequence (P34913 whole entry, looked up): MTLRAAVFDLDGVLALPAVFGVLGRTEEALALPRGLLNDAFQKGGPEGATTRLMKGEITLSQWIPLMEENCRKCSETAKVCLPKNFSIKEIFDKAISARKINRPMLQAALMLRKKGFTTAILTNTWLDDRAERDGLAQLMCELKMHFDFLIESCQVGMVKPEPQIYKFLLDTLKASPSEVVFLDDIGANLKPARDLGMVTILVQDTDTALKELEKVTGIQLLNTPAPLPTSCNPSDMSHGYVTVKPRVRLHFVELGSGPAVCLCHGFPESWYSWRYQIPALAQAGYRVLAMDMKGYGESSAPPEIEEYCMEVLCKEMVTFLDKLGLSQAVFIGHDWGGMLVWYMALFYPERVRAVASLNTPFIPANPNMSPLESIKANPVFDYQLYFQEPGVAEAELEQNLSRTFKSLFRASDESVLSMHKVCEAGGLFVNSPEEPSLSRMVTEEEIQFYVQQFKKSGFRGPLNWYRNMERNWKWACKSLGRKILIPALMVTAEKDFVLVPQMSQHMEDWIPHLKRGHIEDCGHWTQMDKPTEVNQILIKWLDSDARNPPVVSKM
NFkB transloc inh: blocks IL-1B driven NFkB nuclear translocation in HUVEC cells; HUVEC IL-1B NFkB p65 nuclear translocation imaging; inhibition, % at 2 µM; 94,000 compounds, 0.43% hits; AID 796;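 active means inhibition above about 30% together with a positive call from visual inspection of the well image, limit read from the data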;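 further: nuclear over cytoplasmic p65 intensity ratio measured by imaging; 0% = IL-1B stimulated DMSO wells and 100% = unstimulated DMSO wells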
sEH act: activators of human soluble epoxide hydrolase | P34913 | purified human sEH enzymatic activity, activator screen | activation, % at 2 µM | 91,000 compounds, 0.04% hits | AID 717; in the data active means activation above about 37%
IL1B NFkB pot: enhances IL-1B driven NFkB nuclear translocation; activation, % at 2 µM; 94,000 compounds, 0.3% hits; HUVEC IL-1B NFkB p65 nuclear translocation imaging;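 active means activation above 40%, about the mean plus 3 SD, also judged a hit on visual image review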;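 further: percent activation is computed from the nuclear over cytoplasmic p65 intensity ratio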
Cav3 T inh: blocks human Cav3.2 T-type calcium channel | B-score at 10 µM | 100,000 compounds, 4% hits | AID 449739 | Cav3.2-expressing cells, Fluo-4 calcium fluorescence FDSS; active compounds read low | O95180;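 active means single-dose well whose peak fluorescence ratio is a statistical outlier from its plate by either plate-standardised score or position-corrected B-score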
HUVEC tox IL1B: toxic to HUVEC cells under IL-1B stimulation; HUVEC cell count loss, Hoechst imaging, IL-1B stimulated; cell count reduction, % at 2 µM; 94,000 compounds, 0.41% hits; AID 845;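 active means cell count reduction more than 3 SD above the screen-wide mean, cut at about 70% in these data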;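 further: normalized per plate to untreated control cells as the no-loss baseline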
* hit, by the source's call; nt = no result shown.

SMILES	sEH inh	NFkB transloc inh	sEH act	IL1B NFkB pot	Cav3 T inh	HUVEC tox IL1B
Cc1ccc(NC(=O)CCSCCC(=O)Nc2ccc(C)c(C)c2)cc1C	72	-7	-71	7	-6.8*	-19
Cc1sc(NC(=O)C2CCCCC2C(=O)O)c(C(N)=O)c1C (centres undefined)	11	-4	-11	4	-4.2*	-16
CCCn1c2ccccc2c2nnc(SCC(=O)OCC)nc21	-6	-17	7	17	-1.9	-96
CCOc1ccc(NC(=O)c2ccccc2OC)cc1	5	1	-5	-1	nt	11
COc1cccc(CN2CCN(C(=O)CC(C)C)CC2)c1	nt	nt	nt	nt	-0.14	nt
Cc1ccc(C)c(Cn2c(CO)nc3ccccc32)c1	1	-23	-1	23	-6.4*	-3
Cc1ccc(C(=O)C(OC(=O)CNC(=O)c2ccc(Cl)cc2)c2ccccc2)cc1 (centres undefined)	0	-13	-1	13	-7.1*	-2
Cc1cc(/C=N/n2cnnc2)c(C)n1-c1cc(Cl)ccc1Cl	-13	8	13	-8	-1.1	0
O=C(O)CCC(=O)N1N=C(c2cccs2)CC1c1cn(-c2ccccc2)nc1-c1ccccc1 (centres undefined)	0	3	2	-3	0.64	18
COc1cccc(/C=N/NC(=O)CO/N=C(\C)c2cccs2)c1OC	20	-4	-19	4	nt	-14
Fc1ccc(C2CC(c3ccco3)=NN2c2ccccc2)cc1 (centres undefined)	-13	-23	14	23	-0.83	-5
CC1=C(OC(=O)c2ccccc2)C(C)(C)C(c2ccc(Br)cc2)OC1=O (centres undefined)	-4	1	6	-1	-7.1*	14
O=C(CS(=O)(=O)Cc1ccccc1)Nc1ccc(S(=O)(=O)N2CCCCCC2)cc1	24	-2	-24	2	-7.1*	31
C=CCn1cc(C(=O)NCc2ccco2)c(=O)c2cc(S(=O)(=O)N3CCCCCC3)ccc21	5	-4	-4	4	-4.9*	7
Cc1sc(NC(=O)c2ccco2)c(CN2CCC(C)CC2)c1C	-13	-4	15	4	-5.2*	8
Cc1ccc(C)c(-n2nnnc2SCC(=O)NCCC2=CCCCC2)c1	70	-11	-69	11	-7*	-113
Cc1ccc(C(C(=O)NCc2ccco2)N(CCc2ccccc2)C(=O)Cn2nnc3ccccc32)o1 (centres undefined)	nt	nt	nt	nt	-5.6*	nt
Cc1ccc(N(C(=O)Cn2nnc3ccccc32)C(C(=O)NCc2ccco2)c2ccc(C)o2)cc1 (centres undefined)	nt	nt	nt	nt	-4.3*	nt
CC(NS(=O)(=O)c1ccccc1)C(=O)Nc1ccc(S(N)(=O)=O)cc1 (centres undefined)	16	17	-15	-17	-0.38	-2
N#C/C(=C/c1ccc(N2CCOCC2)o1)c1ccc(Br)cc1	-3	2	2	-2	-3.4	-11
CN(C/C(O)=C(\C#N)c1ccccc1)C1CCCCC1	14	-126	-15	126*	1.2	-2
COc1cccc(NC(=O)C2CC(=O)n3cnnc3S2)c1 (centres undefined)	-4	16	8	-16	1.1	-50
CCCOC(=O)Nc1cccc(C(C)=O)c1	-8	-8	8	8	1.1	15
Cn1c(=O)c2c(nc(NCc3cccnc3)n2Cc2ccc(Cl)cc2)n(C)c1=O	8	-13	-6	13	-7.2*	-6
Cc1nn(Cc2c(F)c(F)c(F)c(F)c2F)c(C)c1NC(=O)c1ccc(COc2ccccc2Cl)o1	18	3	-13	-3	nt	-13
SMILES	sEH inh	NFkB transloc inh	sEH act	IL1B NFkB pot	Cav3 T inh	HUVEC tox IL1B
Cc1c(NC(=O)Cn2cnc3c(=O)n(C)c(=O)n(C)c32)cccc1-c1nc2ccccc2o1	-18	-24	18	23	nt	-19
CCN1CCN(C(c2cc3cc4c(cc3[nH]c2=O)OCO4)c2nnnn2C(C)(C)CC)CC1 (centres undefined)	nt	nt	nt	nt	-0.33	nt
N#CCSc1n[nH]c2nc3c(c(=O)n12)C1(CCCC1)Cc1ccccc1-3	nt	nt	nt	nt	-0.67	nt
O=C(COc1ccc(Cl)cc1Cl)N1CCCCCC1	nt	nt	nt	nt	-0.85	nt
CCn1cc(Cl)c(C(=O)N2N=C3/C(=C/c4cccs4)CCCC3C2c2cccs2)n1 (centres undefined)	-3	-1	9	1	-5.6*	26
Cc1ccc(CN2CCN(CC(=O)NCc3ccc(Cl)cc3)C2=O)cc1	-4	-18	6	18	-4*	29
CCn1c(=O)cc(OCC(=O)Nc2ccccc2C#N)c2ccccc21	-4	23	4	-23	-0.36	8
CCOc1ccccc1NC(=O)C(=O)/C=C(\O)c1cc(OC)ccc1OC	-19	-6	14	6	-9.6*	9
Cc1ccccc1N1CCN(C(=O)c2ccc(Oc3ccc(C(F)(F)F)cn3)cc2)CC1	-9	-3	10	3	-6*	18
COC(=O)c1nc2n(n1)C(c1ccc(OC)c(OC)c1)C(C(=O)OC1CCCCC1)=C(C)N2 (centres undefined)	0	-9	0	9	0.29	-1
COC(=O)c1ccc(S(=O)(=O)N2C3CCC2CC(NC(=O)NC2CCCCC2)C3)cc1 (centres undefined)	98*	-17	-98	17	nt	6
CCCCn1c(=N)n(CC(=O)c2ccco2)c2ccccc21	nt	-6	nt	6	nt	14
Cc1ccc(S(=O)(=O)N2CCOC2CNC(=O)C(=O)NCc2ccco2)cc1 (centres undefined)	nt	nt	nt	nt	0.2	nt
O=C(NC1CCCCC1)C(c1ccc2ncccc2c1)N(Cc1cccs1)C(=O)c1cccs1 (centres undefined)	-15	4	13	-4	-1.6	4
Cn1c(=O)c2c(nc(CN3CCc4ccccc4C3)n2Cc2cccc(Cl)c2)n(C)c1=O	nt	nt	nt	nt	-4.2*	nt
O=C(Oc1ccccc1C(=O)N1CCOCC1)c1cccc(Br)c1	11	4	-13	-4	-0.0046	-59
COc1ccc(OCc2nnc(SCC(=O)N3CCCc4ccccc43)n2-c2ccc(C)cc2)cc1	4	7	-6	-7	-8.2*	5
CC(C(=O)Oc1ccc2c(c1)OCO2)N1C(=O)c2ccccc2C1=O (centres undefined)	nt	nt	nt	nt	-3.6*	nt
COc1cccc(Oc2cncnc2-c2ccc(OC)cc2O)c1	-9	-5	9	5	-3.9*	-28
Cc1ccc(N2CC(C(=O)NC3=NCCS3)CC2=O)cc1 (centres undefined)	-3	5	1	-5	-0.28	14
